Data as given in PubChem BioAssay AID1224862 (National Center for Advancing Translational Sciences (NCATS), 2016).
Results filed as inconclusive are left out. The source made the active and inactive calls. Calls follow the shape of the dose curve; as a rule, active = well fitted cell-killing curve with a large enough effect; inconclusive = small, poorly fitted or top-dose-only effect, or effect the other way; inactive = flat fitted curve, though single readings scatter.

Assay: Compound cytotoxicity measured by an ATP content assay as a counter-screen for lead compounds in human astrocytoma cell line (SNB-19)
Details: SNB-19 astrocytoma viability, ATP luminescence; series mostly up to 46.1 µM; activity change, negative = cytotoxicity: at the top concentration
How it was run: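 SNB-19 cells, 250 per well, were treated with compounds for 6, 24 or 72 h after overnight seeding. The ATP detection reagent was added 1:1 and luminescence read after 10 min at room temperature, with the signal converted to percent inhibition of viability.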

Row | Compound | Potency | activity change, negative = cytotoxicity
1 | CC1(C)OC2=C(C(=O)c3ccccc3C2=O)[C@H](NCc2ccccc2)[C@H]1O | 8.91 µM (active) | 
2 | O=C(C=CC=Cc1ccc2c(c1)OCO2)N1CCCCC1 |  | -3.2% (inactive)
3 | CC(C)OC(=O)CCCC=CC[C@@H]1[C@H](C=C[C@@H](O)COc2cccc(C(F)(F)F)c2)[C@H](O)C[C@@H]1O |  | -1.19% (inactive)
4 | COc1ccc(-c2cc(=O)c3c(O)cc(O)cc3o2)cc1O |  | 25.9% (inactive)
5 | CC(C(=O)O)c1ccc(-c2ccccc2)c(F)c1 (configuration not stated) |  | 12.2% (inactive)
6 | COCCn1c2c([n+](Cc3cnccn3)c1C)C(=O)c1ccccc1C2=O | 0.0155 µM (active) | 
7 | COc1ccc(C=CC(=O)Nc2ccccc2C(=O)O)cc1OC |  | -17.9% (inactive)
8 | CCCCCCCCCCCC(=O)[O][Sn]([CH2]CCC)([CH2]CCC)[O]C(=O)CCCCCCCCCCC |  | 11.7% (inactive)
9 | CC=CC[C@@H](C)C(=O)[C@H]1C(=O)N[C@@H](C(C)C)C(=O)N(C)CC(=O)N(C)[C@@H](CC(C)C)C(=O)N[C@@H](C(C)C)C(=O)N(C)[C@@H](CC(C)C)C(=O)N[C@@H](C)C(=O)N[C@H](C)C(=O)N(C)[C@@H](CC(C)C)C(=O)N(C)[C@@H](CC(C)C)C(=O)N(C)[C@@H](C(C)C)C(=O)N1C |  | -12.1% (inactive)
10 | N#CC1(c2ccc(NC(=O)c3cccnc3NCc3ccncc3)cc2)CCCC1 |  | -12.2% (inactive)
11 | O=C(CS)Nc1ccccc1 |  | 31.3% (inactive)
12 | Nc1nc2ccc([N+](=O)[O-])cc2s1 |  | 14.7% [at 88.3 µM] (inactive)
13 | Cc1[nH]c(C=C2C(=O)Nc3ccccc32)c(C)c1CCC(=O)O |  | 3.28% (inactive)
14 | Cc1c(N)c(=O)n(-c2ccccc2)n1C |  | -1.88% (inactive)
15 | CNC(=O)c1ccccc1Sc1ccc2c(/C=C/c3ccccn3)n[nH]c2c1 | 10.9 µM (active) | 
16 | C[C@@H](N)c1ccc(C(=O)Nc2ccnc3[nH]ccc23)cc1 |  | 10.8% (inactive)
17 | CN1CCN(c2cc3c(nn2)Oc2ccccc2N3C)CC1 |  | 14.2% [at 23.8 µM] (inactive)
18 | O=C1c2ccccc2-[n+]2ccc3c([nH]c4ccccc43)c21 | 4.35 µM (active) | 
19 | O=C(O)c1ccccc1Nc1cccc(C(F)(F)F)c1 |  | -21.9% (inactive)

Row | Compound | Potency | activity change, negative = cytotoxicity
20 | C=CCCCCCCCCC(=O)O |  | -4.48% (inactive)
21 | O=C(Oc1ccccc1)c1cccc(C(=O)Oc2ccccc2)c1 |  | 9.64% [at 96.3 µM] (inactive)
22 | CCC(C)SSc1ncc[nH]1 (configuration not stated) |  | -19.8% (inactive)
23 | O=C1C[C@@H](c2ccc(O)cc2)Oc2cc(O)cc(O)c21 |  | -5.2% (inactive)
24 | O=C1c2ccccc2C(=O)c2c(NCCc3ccc(O)cc3)ccc(NCCc3ccc(O)cc3)c21 |  | -32.8% (inactive)
25 | O=C1NC(=O)C(=Cc2ccc(-c3ccc(F)cc3)o2)S1 |  | -5.67% (inactive)
26 | CC(C(=O)O)c1ccc2c(c1)[nH]c1ccc(Cl)cc12 (configuration not stated) |  | 13.1% (inactive)
27 | CCOC1OC(=O)C[C@H]1NC(=O)[C@@H]1CCCN1C(=O)[C@@H](NC(=O)c1ccc(N)c(Cl)c1)C(C)(C)C (some centres not stated) |  | 7.25% (inactive)
28 | O=C(O)c1cc([N+](=O)[O-])ccc1NCCCc1ccccc1 |  | -12% (inactive)
29 | Cc1ccc(O)c(-n2nc3ccccc3n2)c1 |  | -13.5% (inactive)
30 | CC1=C(CO)C(=O)O[C@@H]([C@@H](C)[C@H]2CC[C@H]3[C@@H]4C[C@H]5O[C@]56[C@@H](O)C=CC(=O)[C@]6(C)[C@@H]4CC[C@]23C)C1 |  | 3.75% (inactive)
31 | C[C@@H](O[C@H]1OCCN(Cc2n[nH]c(=O)[nH]2)[C@@H]1c1ccc(F)cc1)c1cc(C(F)(F)F)cc(C(F)(F)F)c1 |  | -15.8% (inactive)
32 | Nc1ccc(O)c(C(=O)O)c1 |  | -4.62% (inactive)
33 | CC(=O)OC(C)OC(=O)C(C)c1ccc(-c2ccccc2)c(F)c1 (configuration not stated) |  | -19.8% (inactive)
34 | Cc1cccc(C#Cc2ccccc2)n1 | 24.5 µM (active) | 
35 | COc1cc(NC(C)CCCN)c2ncccc2c1 (configuration not stated) |  | 7.08% (inactive)
36 | Cc1cc(O)c2c(c1)C(=O)c1cc(O)cc(O)c1C2=O |  | -13% (inactive)
37 | O=C(/C=C/c1ccccc1)NCCO |  | 9.32% (inactive)
